# Data from the supplement of paper PMC3334620.
# Over roughly 33,000 sequences, “E-score (-0.5 to 0.5)” has its median near -0.054; the highest 2% begin near 0.39. The sample holds the highest values, similar sequences and a random draw of the others, so the mix is not that of the screen.
# Molecular target: Ylr278c (UniProt Q05854)
# Assay: PBM E-score (8-mer binding enrichment) (E-score (-0.5 to 0.5)); higher = stronger / more preferred TF binding
# Conditions: protein concentration: 200 nM; construct: GST-DNA-binding domain
# Experimental: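 Universal 'all 10-mer' protein binding microarrays (Agilent AMADID 015681) probed with GST-tagged S. cerevisiae TFs (full-length or DBD) made by in vitro transcription/translation (PURExpress), about 100-200 nM. Bound TF was detected with fluorescent anti-GST. Each ungapped 8-mer (which stands for itself and its reverse complement) is scored by the PBM enrichment score (E-score), a modified Wilcoxon-Mann-Whitney statistic from -0.5 to +0.5, computed with the Universal PBM Analysis Suite. Scale: above 0.35 generally sequence-specific binding.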
# UniProt Q05854, sequence (Q05854 whole entry): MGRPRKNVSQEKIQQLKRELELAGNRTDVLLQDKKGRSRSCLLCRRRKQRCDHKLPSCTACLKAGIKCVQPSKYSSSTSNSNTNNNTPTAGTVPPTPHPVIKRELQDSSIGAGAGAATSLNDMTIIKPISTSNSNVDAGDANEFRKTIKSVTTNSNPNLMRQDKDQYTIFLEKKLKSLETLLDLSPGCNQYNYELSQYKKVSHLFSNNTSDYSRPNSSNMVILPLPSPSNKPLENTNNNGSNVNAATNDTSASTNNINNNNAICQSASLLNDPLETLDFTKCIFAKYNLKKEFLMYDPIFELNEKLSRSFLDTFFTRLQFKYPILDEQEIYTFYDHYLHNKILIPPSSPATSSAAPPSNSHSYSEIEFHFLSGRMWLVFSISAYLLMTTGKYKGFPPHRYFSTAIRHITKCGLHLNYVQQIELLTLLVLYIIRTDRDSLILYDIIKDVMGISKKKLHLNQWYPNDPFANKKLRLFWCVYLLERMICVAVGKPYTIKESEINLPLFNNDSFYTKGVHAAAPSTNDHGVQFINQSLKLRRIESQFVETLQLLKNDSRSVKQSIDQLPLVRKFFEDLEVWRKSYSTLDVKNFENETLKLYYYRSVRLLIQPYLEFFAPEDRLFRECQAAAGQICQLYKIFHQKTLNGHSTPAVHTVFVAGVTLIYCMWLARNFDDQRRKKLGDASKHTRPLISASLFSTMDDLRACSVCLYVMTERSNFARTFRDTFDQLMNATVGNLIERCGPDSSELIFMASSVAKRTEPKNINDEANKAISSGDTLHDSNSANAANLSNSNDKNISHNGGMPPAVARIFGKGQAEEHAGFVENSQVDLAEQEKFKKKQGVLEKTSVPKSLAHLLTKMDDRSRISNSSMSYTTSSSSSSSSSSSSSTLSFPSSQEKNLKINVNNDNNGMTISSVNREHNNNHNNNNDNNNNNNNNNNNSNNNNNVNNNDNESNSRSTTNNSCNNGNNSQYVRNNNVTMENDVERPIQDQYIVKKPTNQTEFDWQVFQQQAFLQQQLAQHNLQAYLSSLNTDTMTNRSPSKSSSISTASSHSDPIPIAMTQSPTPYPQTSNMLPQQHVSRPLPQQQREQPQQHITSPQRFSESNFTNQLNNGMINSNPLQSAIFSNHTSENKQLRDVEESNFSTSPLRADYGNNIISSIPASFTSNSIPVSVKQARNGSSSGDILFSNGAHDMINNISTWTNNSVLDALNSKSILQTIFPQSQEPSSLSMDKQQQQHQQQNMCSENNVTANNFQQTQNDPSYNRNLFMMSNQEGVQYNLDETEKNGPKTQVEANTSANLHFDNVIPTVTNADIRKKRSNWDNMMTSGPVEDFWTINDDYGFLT
row,Sequence,PBM E-score
1,GGGAGGAC,0.0177
2,ATACCCCA,0.00063
3,GGACTGAA,-0.00012
4,CTCCCAGC,-0.0468
5,CGGGACTC,0.341
6,TGTTGAAA,-0.0138
7,AGTTCCGC,0.383
8,CCTAAGAA,-0.261
9,GCAACACC,0.113
10,ATCTAGTG,-0.173
11,ATTCGCTC,0.0759
12,CAACCGGG,0.215
13,AGACACTG,-0.321
14,AATCTCCC,0.0563
15,TACCGGAA,0.397
16,GGGGGCCA,-0.0264
17,GGAGCTCC,0.348
18,AGTCGGGA,0.142
19,TATCCGAA,0.371
20,AGAATTCC,0.283
21,AATCCCCA,-0.0702
22,CATCTCCC,0.216
23,GGATCGGA,0.438
24,GCCGGCCC,0.248
25,CGGACTTA,0.452
26,TCCTTGAA,-0.227

row,Sequence,PBM E-score
1,AACCTCCG,0.466
2,CTAAAGAC,-0.12
3,ACTCCTGG,-0.0351
4,ACGAGGAA,-0.0559
5,ACAATGGT,-0.255
6,CGAACTAA,-0.0681
7,CGTCGTTC,0.137
8,GACCCGGC,0.184
9,CTGAATTC,-0.0397
10,AGGTCCGG,0.418
11,TCCGGCCA,0.409
12,GTCGGAGA,0.444
13,CCTAAACG,-0.0312
14,GCGATCCC,0.0902
15,AGGATGTC,-0.0871
16,CTCGGAAC,0.381
17,CTGAGTTA,-0.248
18,ATACTTGA,-0.345
19,GCTCCGCA,0.377
20,GCCTAGCA,-0.245
21,AATCCGAC,0.402
22,GAGCCGCA,0.0873
23,ACGACGGA,0.301
24,CAACAAAG,-0.189
25,CAACTGGG,-0.0669
26,ACTTCCGC,0.342

row,Sequence,PBM E-score
1,AAGGTCCG,0.426
2,GCCCCGAC,0.278
3,ACATCGAG,-0.288
4,AATTTCCT,0.0327
5,CGCCGTAC,0.163
6,CCGGATTC,0.405
7,CGGAACAC,0.353
8,AGGTGTCG,0.0347
9,AACTCCAA,-0.00212
10,TCTCCGAA,0.455
11,AAATGCCG,0.423
12,GTACTGGA,-0.156
13,AATCCCCG,0.398
14,AAGGAGTC,-0.127
15,GCGGCCGA,0.188
16,TAGCATAA,-0.111
17,CTGGAGTC,-0.0908
18,CTCGGCGA,0.354
19,GCAGGTCA,-0.134
20,ACCTCCTG,-0.253
21,TCCGCTAA,0.267
22,ACTCGGAA,0.398
23,CGTGAATA,-0.00311
24,CGGAGACC,0.406
25,AGAACGGA,0.256
26,ACGCCGAC,0.343

row,Sequence,PBM E-score
1,CATGCCGA,0.217
2,AATTAGCC,0.0197
3,AAGGTGCC,-0.0322
4,ATCGGTCC,0.325
5,CGGATCCA,0.221
6,TCGATGAA,-0.11
7,CTCAAGTC,-0.225
8,AGGAGTTA,0.232
9,GGAGAATA,0.189
10,CCGGAAGA,0.421
11,ATCGGCGA,0.327
12,AACCGGAG,0.48
13,AGCGACTC,-0.142
14,ATAATGCA,-0.276
15,CCCCCCGA,0.083
16,GCCATCGC,-0.0776
17,ATGTGGGA,-0.101
18,CGGCCGAC,0.309
19,AGGCGGCG,0.193
20,ATGCTAGC,0.00697
21,GTTCAGGA,-0.0137
22,GGTAGAAA,-0.0702
23,CCGGTCCG,0.45
24,ACTCGGAC,0.383
25,CTCGGAGC,0.431
26,ACTCCGCC,0.475

row,Sequence,PBM E-score
1,CGTCGGAG,0.441
2,CCGGTCCC,0.355
3,GCCTCATA,-0.00634
4,AGGAGACC,-0.145
5,ATGTCCGG,0.468
6,TGTCCGAA,0.407
7,CTGTCCGA,0.335
8,TCATCGCA,-0.0812
9,CGGAACTA,0.422
10,CAACTGCC,-0.00091
11,AACGGATA,0.292
12,ATTGTCCA,-0.113
13,ATCCGCAC,0.299
14,CCCCTTAC,-0.195
15,AGCTTCCG,0.24
16,CGCCGGTC,0.388
17,GGGGGTTA,-0.28
18,CACGGACC,0.282
19,GAGTTCAC,0.0107
20,ACGCCGGA,0.432
21,AAGATCTT,0.0756
22,GAGTTCCC,0.0904
23,ATCCATCA,-0.135
24,AGGCCGAC,0.324
25,CCCATAAG,0.0166
26,GTGGACAA,0.124

row,Sequence,PBM E-score
1,AGAACCGG,0.345
2,CGAGCTGC,-0.00491
3,CGACTCAA,0.0186
4,CCTCCTAA,-0.122
5,AGCCTCCG,0.381
6,AACCCCGA,0.431
7,CAATCCGC,0.197
8,TAGCCGAA,0.141
9,ACCCGCCG,0.307
10,ACCACGGA,0.341
11,AAGGTCAA,-0.195
12,ATATCGGC,0.319
13,TGCGGAAA,0.334
14,GGACCAAA,0.187
15,ACCGCCCA,0.154
16,TTAACCAA,-0.136
17,ATCGGAGG,0.426
18,CCGGTTGA,0.303
19,CGGGCGGC,0.31
20,CTAGCGGC,0.0333
21,GGGACTTA,-0.0692
22,CATCGGGC,0.211
23,GAGAAGAC,0.0429
24,GCTCGGAA,0.338
25,CCAGCTAG,-0.391
26,AACCGTGA,-0.0334

row,Sequence,PBM E-score
1,AGAAGCCG,0.241
2,AGCCCGGC,0.332
3,GGCAGCGA,0.0771
4,CATCCCAC,-0.135
5,ATGCAGAA,-0.16
6,GCCGGATA,0.4
7,GTTCCGTA,0.264
8,CGGAGAAA,0.477
9,GACAAGCC,-0.0446
10,ATATCCGC,0.38
11,CTGATCTC,-0.0675
12,ACTGTTTC,-0.0349
13,AGGAGTCA,-0.121
14,AATCCCGG,0.439
15,CTCCGTGA,0.425
16,CCTGTGGC,-0.166
17,AAACCGGA,0.438
18,CTGACATC,-0.0317
19,AGAGTTAC,-0.362
20,CCGACGGA,0.425
21,CCGGGATA,0.395
22,ACATCCGG,0.444
